Screening data deposited in PubChem by National Center for Advancing Translational Sciences (NCATS).
Rows were chosen to be rich in hits. Some 10% of all compounds tested hit in one or more screens of this group.
PNC assembly inh: inhibitors of perinucleolar compartment assembly | activity change (PNC), negative = inhibition, % at 10 µM | AID 2417 | PC3M PTB-GFP, PNC prevalence imaging, 16 h; stronger effect = lower value | 140,000 compounds, 3.1% hits;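 active = readout at or below -70, meaning at least 70% loss of cells showing the perinucleolar compartment, a nuclear body marking cancer cells; inconclusive = readout between -30 and a set limit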;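 also: plate controls were DMSO wells for no effect and camptothecin positive control wells for full effect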
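Read-out is percentage of cells bearing a perinucleolar compartment, from automated 20x imaging of fixed, Hoechst-stained PC3M PTB-GFP cells. Cells were seeded 4 h, then exposed 16 h to compound (23 nl of library stock) in duplicate plates.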
GLA inh pH 4.5: alpha-galactosidase A (human) inhibition, pH 4.5; P06280; activity change, negative = inhibition, % at 105 µM; AID 1467; purified enzyme, 4-MU-alpha-Gal fluorescence, pH 4.5; 230,000 tested, under 10 active;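 also: 0% = full activity with enzyme and -100% = basal without enzyme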
ALOX12 inhib: 12-hLO (ALOX12) enzyme inhibition; P18054; Potency, µM (top dose mostly 57.1 µM), without a hit: at the top dose activity change, negative = inhibition, most hits filed as inhibitors; 150,000 compounds, 0.12% hits; purified 12-hLO, xylenol orange hydroperoxide absorbance; also: potency is read from the fitted curve at half-maximal effect; nearly all actives have a fitted effect of over 55% in size
Target sequence (P18054 whole entry, looked up): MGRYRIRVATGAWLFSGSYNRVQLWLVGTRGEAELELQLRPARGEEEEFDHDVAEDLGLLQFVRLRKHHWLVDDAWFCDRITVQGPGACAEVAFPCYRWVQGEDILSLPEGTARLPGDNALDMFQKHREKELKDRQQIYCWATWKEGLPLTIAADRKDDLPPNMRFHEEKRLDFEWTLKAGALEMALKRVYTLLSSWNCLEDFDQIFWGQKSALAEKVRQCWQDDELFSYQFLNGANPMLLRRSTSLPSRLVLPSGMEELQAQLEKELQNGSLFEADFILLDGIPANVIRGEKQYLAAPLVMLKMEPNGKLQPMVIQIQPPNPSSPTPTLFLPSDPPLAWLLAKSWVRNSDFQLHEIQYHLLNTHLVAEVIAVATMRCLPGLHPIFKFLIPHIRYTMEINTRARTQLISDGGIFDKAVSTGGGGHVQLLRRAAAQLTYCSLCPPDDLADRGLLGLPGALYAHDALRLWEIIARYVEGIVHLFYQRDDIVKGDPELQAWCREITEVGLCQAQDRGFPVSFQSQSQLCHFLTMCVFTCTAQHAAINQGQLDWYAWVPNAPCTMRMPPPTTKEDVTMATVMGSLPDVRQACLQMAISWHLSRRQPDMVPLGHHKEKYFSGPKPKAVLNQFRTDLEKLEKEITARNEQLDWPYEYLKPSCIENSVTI
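150 nM 12hLO, 25 mM Hepes pH 7.0 + 0.01% Triton X-100; cpd preinc 15 min RT; 40 uM arachidonic acid, 30 min RT; Fe-XO 30 min; A573/A405 ratio as read-out.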
HPGD inh: inhibitors of human 15-hydroxyprostaglandin dehydrogenase (HPGD); P15428; purified HPGD, NADH fluorescence kinetic, PGE2 substrate; Potency, µM, for inactives: at the top dose activity change, negative = inhibition, most hits filed as inhibitors; 150,000 compounds, 4.3% hits; AID 894; active = well fitted inhibition curve with a large enough effect, not every such curve was filed as active; inconclusive = small, poorly fitted or top-dose-only effect, or another doubt; inactive = no such curve, though single readings can be large or run the other way; also: potency is read from the fitted curve at half-maximal effect
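NADH formation kinetics: reaction with 30 uM PGE2 and 1 mM NAD+ (final), 20 nM enzyme, Tris-HCl pH 8 with Tween 20, after 15 min compound preincubation at room temperature. Fluorescence change, last versus first of five reads.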
GLA spleen mod: inhibitors or activators of human alpha-galactosidase in spleen homogenate; human spleen homogenate, 4MU-alpha-Gal fluorescence, 40 min; P06280; AID 2107; Potency, µM (highest dose often 80 µM), inactives show top-dose activity change, negative = inhibition, usual class: inhibitors; 240,000 compounds, 0.008% hits;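 also: potency is read from the fitted curve at half-maximal effect; 0% = enzyme with vehicle and -100% = no enzyme basal signal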
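Human spleen homogenate (1 ug) was the enzyme source, with 4-methylumbelliferyl-alpha-D-galactopyranoside (1 mM final) in pH 5.0 citrate buffer with 0.01% Tween-20. Compounds were titrated; after 40 min at 37C, NaOH/glycine stop, 4-MU fluorescence read; AC50 from Hill fits.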
ALDH1A1 block: inhibitors of human aldehyde dehydrogenase 1A1 | P00352 | Purified ALDH1A1, NADH fluorescence, propionaldehyde substrate | Potency, µM (titrated, usually from 75.3 µM), inactives show top-dose activity, negative = inhibition, hits mostly inhibitors | 220,000 compounds, 7.3% hits | AID 1030; active = well fitted inhibition curve with a large enough effect, not every such curve was filed as active; inconclusive = small, poorly fitted or top-dose-only effect, or another doubt; inactive = no such curve, though single readings can be large or run the other way;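 also: potency is read from the fitted curve at half-maximal effect; plate controls were no enzyme wells and a reference inhibitor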
Starred values were filed as active, the others as inactive; ? = inconclusive; nt = no result shown; [ ] = remark or other dose. Unless noted, calls follow the shape of the dose curve; as a rule, active = well fitted curve in the direction sought with a large enough effect; inconclusive = small, poorly fitted or top-dose-only effect, or another doubt; inactive = no such curve, though single readings can be large; an effect the other way counts as inactive or inconclusive. Unless noted, % is scaled to controls: 0 for no effect and ±100 for the full control effect.

SMILES	PNC assembly inh	GLA inh pH 4.5	ALOX12 inhib	HPGD inh	GLA spleen mod	ALDH1A1 block
CCCOc1ccc(N2C(=O)C3ON(c4ccccc4)C(CCC)C3C2=O)cc1 (centres undefined)	-3.0	-16.4	9.8%	-14.7%	5.8%	17.8µM*
CCOC(=O)c1cnc(SC)nc1Nc1cccc(F)c1	39.6	-1.9	-10.3%	-9.4%	3.8%	-1.8%
COc1ccc(NC(=O)CSc2nc(O)cc(=O)n2-c2ccccc2OC)cc1	-11.2	0.9	7.08µM*	-7.2%	2.7%	3.9%
C[C@H](C(=O)c1ccccc1)C(c1ccccc1)N1CCOCC1 (some centres undefined)	nt	nt	nt	-29.3%	nt	?
COc1cc(O)c2c(c1)oc(=O)c1c3cc(O)c(O)cc3oc21	nt	nt	nt	nt	1.2%	nt
CC(C)Cn1c(Br)nc2c1c(=O)n(CCC#N)c(=O)n2C	-123.3*	-5.0	-4.9%	17.8µM*	1.7%	-4.6%
Cc1ccc(S(=O)(=O)N2CCCCC2)cc1NC(=O)COC(=O)Cc1cccc(C(F)(F)F)c1	?	-15.7	-3.0%	-16.6%	3.1%	5.7%
COC(=O)C(CC(=O)c1ccc(Br)cc1)n1ccnc1 (centres undefined)	-8.3	0.9	?	2.51µM*	1.7%	0.447µM*
Cc1cc(C(F)(F)F)nc(SCCN2CCOCC2)c1C#N	nt	-26.2	nt	nt	3.5%	22.4µM*
CCOC(=O)/C(=C/c1ccccc1)NC(=O)c1ccco1	-81.4*	-1.0	-6.7%	-8.9%	-1.0%	-7.5%
COc1ccc(N=C2NC(=O)C(CC(=O)NCCc3ccc(OC)c(OC)c3)S2)cc1 (centres undefined)	nt	1.8	nt	nt	-11.3%	11.2µM*
Cn1c(=O)c(CCc2ccccc2)nc2cnc(OCc3ccccc3)nc21	nt	nt	nt	nt	3.1%	11.2µM*
CCn1c(SCc2nc(-c3ccccc3)no2)nnc1-c1cccs1	41.4	-8.3	4.8%	-10.7%	-3.9%	8.9%
CCn1c(-c2csc3c2CCCC3)n[nH]c1=S	32.9	5.0	-3.0%	25.1µM*	6.6%	?
CC(C)[C@H](NC(=O)OC(C)(C)C)[C@@H](O)CC(=O)OC(C)(C)C	nt	nt	nt	nt	-17.3%[17.5 µM]	2.0%[13.5 µM]
CSc1nc2nc3c(cn2n1)C(=O)CC(c1ccccc1)C3 (centres undefined)	24.3	3.1	-3.7%	-21.2%	2.7%	?
N#CCCCS(=O)(=O)c1ccccc1	nt	6.0	nt	-5.8%	4.8%	4.8%
CCOc1ccc(NC(=O)CCS(=O)(=O)c2ccc3c(c2)CCCN3C(C)=O)cc1	-13.1	-2.5	-2.1%	-5.1%	9.5%	18.9µM*
CCCC[C@@H]1C[C@H]1C(NC(=O)c1ccco1)c1ccccc1C(F)(F)F (some centres undefined)	nt	-8.9	0.0%	-8.2%	-2.4%	-22.2%
OCC1CCCN(C(=S)Nc2ccc(Nc3ccccc3)cc2)C1 (centres undefined)	nt	2.5	nt	nt	2.2%	?
CCN1CCN(C(=O)CN(C)S(=O)(=O)c2ccc(OC)c(C)c2)CC1	?	5.9	-1.3%	5.9%	0.4%	-5.7%
COc1ccc2c(c1)CCC1C2=NN(/C(C)=C/C(C)=O)C1c1cccc(F)c1 (centres undefined)	nt	-1.2	nt	nt	2.0%	28.2µM*
O=C(COC(=O)c1c2c(nc3ccccc13)CCN(Cc1ccccc1)C2)Nc1c(F)cccc1F	5.5	-6.6	0.5%	-3.3%	1.3%	?
Cc1ccc2nc(C)cc(C(=O)OCC(=O)Nc3c(C)n(C)n(-c4ccccc4)c3=O)c2c1	nt	-5.5	nt	nt	-0.7%	6.7%
c1ccc(Cc2nnc3sc(-c4ccncc4)nn23)cc1	?	4.2	0.8%	11.2µM*	7.9%	7.94µM*
SMILES	PNC assembly inh	GLA inh pH 4.5	ALOX12 inhib	HPGD inh	GLA spleen mod	ALDH1A1 block
Cc1ccc(C(=O)N2CC(C)OC(C)C2)c(Cl)c1 (centres undefined)	4.8	-3.5	4.7%	15.8µM*	1.8%	?
CCCCC[C@H](O)/C=C/C=C\CCCCCCCCCC(=O)O	nt	-2.3	3.8%	-10.8%	-11.1%	12.2%
O=C(c1cnn(-c2ccccc2)c1)c1ccccc1O	-28.9	1.7	1.3%	12.6µM*	-4.1%	-2.3%
COC(=O)C(NC(C)=O)(Nc1ccc(Br)cn1)C(F)(F)F (centres undefined)	13.0	-3.7	5.1%	-4.8%	1.7%	7.08µM*
C/C(=N/NC(=O)c1cccnc1)C1=C(O)CC(C)(C)CC1=O	nt	2.2	nt	nt	-19.3%	4.2%
Cc1ccc(OCCN2C(=O)c3ccccc3C2=O)cc1	?	-16.1	-6.9%	?	4.4%	3.1%
O=C(COC(=O)c1ccccc1Nc1ccc(SC(F)F)cc1)NCc1ccco1	25.0	-1.7	-1.8%	14.1µM*	-5.8%	-7.5%
O=[N+]([O-])c1nn(-c2ccc3c(c2)OCCO3)n(O)c1=NC1CCCCCC1	12.9	-27.8	-20.6%	-4.5%	10.4%	14.1µM*
CC(C)S(=O)(=O)c1csc(NC(=O)Nc2ccc(Cl)cc2)c1	nt	-7.9	nt	nt	7.7%	-2.1%
COc1ccc(NC(=O)CSc2nnc3ccc(-c4ccncc4)nn23)cc1OC	nt	0.8	nt	nt	-1.2%	5.9%
CC1(C)CC(=O)C(=Cc2cn(CCC#N)nc2-c2ccc(Cl)cc2)C(=O)C1	-0.1	6.3	-8.0%	15.8µM*	-4.2%	-6.4%
CC1CC(C)CN(CCCSc2ccccc2)C1 (centres undefined)	28.3	0.1	3.1%	-6.4%	18.3%	23.8µM*
COc1ccc(O)c(-c2cn[nH]c2-c2cccs2)c1	22.8	-5.6	-0.7%	-2.2%	1.8%	?
O=C(NC(=S)N1CCN(c2ccc([N+](=O)[O-])cc2)CC1)c1ccccc1Cl	nt	4.2	nt	nt	-4.3%	?
O=C(CN1CCOCC1)Nc1ccc(C2CCCCC2)cc1	7.2	-6.4	-3.8%	15.8µM*	3.2%	25.1µM*
CCOC(=O)C1(Cc2ccccc2Cl)CCN(S(=O)(=O)N(C)C)CC1	nt	-1.0	nt	nt	1.1%	8.91µM*
CCCCNS(=O)(=O)c1ccc2nc(SCC(=O)N3CC(C)OC(C)C3)[nH]c2c1 (centres undefined)	-11.1	5.8	0.6%	15.8µM*	3.5%	?
Cc1cccc(Oc2ccc(S(=O)(=O)N3CCCCC3)cc2N)c1	nt	-10.5	nt	nt	2.4%	0.9%
C(=N\Nc1ccccc1)/c1ccc(N2CCOCC2)cc1	63.5	0.4	?	14.1µM*	3.5%	6.31µM*
CCOC(=O)c1c(-c2ccc(OC)cc2)csc1/N=C/C1=C(O)CCCC1=O	?	-7.0	-3.6%	-6.6%	-4.0%	2.24µM*
Cn1c(=O)c2cc(S(=O)(=O)NC(C(=O)N3CCCCCC3)c3ccccc3)ccc2n(C)c1=O (centres undefined)	?	-0.6	-3.9%	-8.3%	0.8%	3.16µM*
COc1cccc(/C=N/NC(=O)C(C)Cn2cnc3ccccc32)c1 (centres undefined)	nt	-0.9	nt	nt	11.1%	nt
O=C(CSC1=NC2(CCCCC2)N=C1c1ccccc1)Nc1ccc2c(c1)OCCO2	-23.3	3.7	-2.6%	-13.2%	0.7%	37.1%
O=C(O)COc1ccc(/C=N/n2cnc3scc(-c4cccs4)c3c2=O)cc1	27.8	0.5	-2.6%	-23.0%	-0.4%	7.08µM*
CCc1nnc(N/N=C/c2ccc(N3CCC(C)CC3)c([N+](=O)[O-])c2)n1N	1.1	-7.2	-4.2%	-8.2%	-6.3%	22.4µM*
